In PubChem BioAssay AID435019 (Southern Research Specialized Biocontainment Screening …, 2010):
In all, about 2,300 compounds went through this assay and about 1,200 (52%) were called active. The rule behind the calls is not given here. The set was probably picked from earlier hits. The list shows a part of the results. Potency and affinity values are given separately.

Experiment: mammalian cell cytotoxicity, dose response, cytotoxicity control for M. tuberculosis inhibitor project (AID 435019);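 note: 0% = background wells and 100% = vehicle-treated cells; lower values mean fewer viable cells so more cytotoxicity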
Conditions: cytotoxicity counter-screen; series mostly up to 40 µM; viability: at the top concentration

Row | Structure (SMILES) | viability
1 | C=CCN(CC(=O)c1sc(C(=O)OCC)nc1C)c1cccc(Br)c1 | 91.5% (inactive)
2 | CCCCOC(=O)c1ccc(O)cc1 | 95% (inactive)
3 | [O-][n+]1c2ccccc2c2n1CCN1CCOC21c1ccc(Cl)cc1 (stereo not drawn) | 85.2% (inactive)
4 | Cc1nonc1NC(=O)CSc1ccc(-c2ccccc2)nn1 | 90.2% (inactive)
5 | O=C(OCC(=O)c1cccs1)C1=COCCO1 | 98.4% (inactive)
6 | CCCCn1nc(C(=O)Nc2ccccc2N2CCCC2)c2ccccc2c1=O | 82.5% (inactive)
7 | COC(=O)COc1ccc(-c2nn(C)c(=O)c3ccccc23)cc1 | 93.7% (inactive)
8 | COc1cc(CNC(=O)CCCCCCC(C)C)ccc1O | 93% (inactive)
9 | COC(=O)Cn1nc(-c2ccccc2)c2cc(Cl)ccc21 | 88% (inactive)
10 | CC1=CC(=O)NP(=O)(Oc2ccc3ccccc3c2)N1 (stereo not drawn) | 93.5% (inactive)
11 | CC(=O)Oc1ccc2occ(C(=O)c3cccs3)c2c1 | 102% (inactive)
12 | Nc1nc2ccccc2n1/N=C/c1ccc(Br)cc1 | 95.2% (inactive)
13 | CC(C)(C)Nc1nc(NC(C)(C)C)nc(-n2ccnc2)n1 | 90.2% (inactive)
14 | CCOC(=O)CNC(=O)CNC(=O)c1nn(-c2ccc(OC)c(Cl)c2)c(=O)c2ccccc12 | 99% (inactive)
15 | CCOC(=O)c1ccc(-n2c(CCC(=O)O)ccc2-c2cccs2)cc1 | 96.7% (inactive)
16 | CC(C)OC(=O)c1ccc(N)cc1 | 102% (inactive)
17 | CCc1ccc(NC2=NCC(c3ccccc3)S2)cc1 (stereo not drawn) | 87.4% (inactive)
18 | CC(C)OC(=O)c1ccc(NC(=S)NC(=O)c2cncc(Br)c2)cc1 | 94.2% (inactive)
19 | Cc1[nH]nc(SCC(=O)NCc2ccccc2)c1[N+](=O)[O-] | 90.9% (inactive)
20 | COc1ccc(-c2ccc(-c3noc(C(C)C)n3)c(OC)n2)cc1 | 81.4% (inactive)
21 | Cc1ccc(Cl)cc1NC(=O)CN1CCN(S(=O)(=O)N2CCOCC2)CC1 | 90.4% (inactive)
22 | Cc1ccc(C(=O)C2CCN(CC(=O)Nc3nc(C)cs3)CC2)cc1 | 83.6% (inactive)
23 | CCCCNC(=S)N/N=C/c1cccc(OCC)c1O | 95.4% (inactive)
24 | CCOC(=O)CN[C@H]1CCC2C3CC=C4C[C@@H](O)CC[C@]4(C)C3CC[C@@]21C (stereo partly drawn) | 95.8% (inactive)
25 | Cc1ccc(C(=O)ONc2ccc(N=O)cc2)cc1 | 89.5% (inactive)

Row | Structure (SMILES) | viability
26 | COc1ccc(NC(NC(=O)c2ccc(OC)cc2)C(Cl)(Cl)Cl)cc1 (stereo not drawn) | 85.7% (inactive)
27 | CCOC(=O)c1nn(-c2ccc(C)cc2)c2nc(Nc3ccccc3)cc(=O)n12 | 94.8% (inactive)
28 | Cn1nc([N+](=O)[O-])nc1Sc1ccc(C(C)(C)C)cc1 | 84.8% (inactive)
29 | Cn1cnc(Sc2ncnc3nc[nH]c23)c1[N+](=O)[O-] | 82.1% (inactive)
30 | Cc1cc(C)n(-c2cc(C(C)(C)C)nc3c(-c4ccccc4)cnn23)n1 | 85% (inactive)
31 | Cc1cc(-c2nnc3n2CCCCC3)c(C)n1-c1ccccc1 | 90.5% (inactive)
32 | C/C(=N\N(Cc1ccccc1)c1ccccc1)c1ccncc1 | 88.6% (inactive)
33 | CCOC(=O)CSc1nnc(-c2ccc(S(=O)(=O)NCc3cccs3)cc2)o1 | 100% (inactive)
34 | Cn1c(=S)c2[nH]c(SCCN3CCCC3)nc2n(C)c1=O | 93% (inactive)
35 | CCOC(=O)CNc1ccc(C(=O)OCC)cc1[N+](=O)[O-] | 102% (inactive)
36 | CCCc1cc(C(N)=S)ccn1 | 94.8% (inactive)
37 | CCCn1c(=N)n(CC(=O)c2ccc(OCC(=O)OC)cc2)c2ccccc21 | 97.9% (inactive)
38 | Cc1ccc(S(=O)(=O)N2CCC(C(=O)OCc3ccccc3)CC2)cc1C | 96.3% (inactive)
39 | NC(=O)c1cccn1-c1ncc(C(F)(F)F)cc1Cl | 106% (inactive)
40 | CCOC(=O)C1=NOC(CNc2ncc(C(F)(F)F)cc2Cl)C1 (stereo not drawn) | 97.5% (inactive)
41 | CCOC(=O)c1ccc(N=C2SC(C(=O)Nc3ccc(C(=O)O)cc3)CC(=O)N2Cc2cccs2)cc1 (stereo not drawn) | 90.3% (inactive)
42 | Cc1cc(C2=NNC(=NC3CCCCC3)SC2)c(C)n1-c1c(C)n(C)n(-c2ccccc2)c1=O | 98.9% (inactive)
43 | S=C(NCCN1CCOCC1)N/N=C/c1cccs1 | 89.9% (inactive)
44 | Cc1ccc(C)c2nc(N3CCCC3)c(C#N)cc12 | 91.6% (inactive)
45 | Cc1nc(SCC(=O)NC2CCCCC2)[nH]c(=O)c1C | 95.2% (inactive)
46 | CCOC(=O)COc1ccc(C2CC(C)=NN2c2ccccc2)cc1 (stereo not drawn) | 96.7% (inactive)
47 | CC1CCCC(C)N1C(=O)COC(=O)c1cc(-c2cccs2)nn1-c1ccccc1 (stereo not drawn) | 101% (inactive)
48 | O=C(CCN1C(=O)C2C3C=CC(C3)C2C1=O)Oc1ccc2ccccc2c1 (stereo not drawn) | 94.8% (inactive)
49 | O=C(COC(=O)C1CCN(c2ccc(C(F)(F)F)cn2)CC1)Nc1ccc(F)cc1[N+](=O)[O-] | 95.2% (inactive)
50 | O=C(Cc1ccc(Nc2nc3ccc(Br)cc3[nH]2)cc1)NCCc1cccs1 | 86.8% (inactive)

Row | Structure (SMILES) | viability
51 | Brc1cccc2sc(N3CCN(c4ccccc4)CC3)nc12 | 85.2% (inactive)
52 | Cc1[nH]n(S(=O)(=O)Cc2ccccc2)c(=O)c1N=Nc1ccccc1Cl | 105% (inactive)
53 | CN1CCN(c2c(F)cc3c(=O)c(C(=O)O)cn4c3c2OCN4C)CC1 | 98.7% (inactive)
54 | C=C(C)C1CC=C(CN2CCN(Cc3ccccc3)CC2)CC1 (stereo not drawn) | 93.8% (inactive)
55 | Cc1cccc(C2=N/C(=C\c3cccs3)C(=O)O2)c1 | 104% (inactive)
56 | Cn1c(=O)c2[nH]c(-c3ccc(S(=O)(=O)O)cc3)nc2n(C)c1=O | 94.3% (inactive)
57 | C=CCOC(=O)COc1ccc2c(C)c(CC)c(=O)oc2c1 | 99.1% (inactive)
58 | C/C(CCc1ccc2c(c1)OCO2)=N\NC(=S)NC(C)C | 81.8% (inactive)
59 | Cc1ccc(/C=N/NC(=S)NC(C)C)o1 | 97.9% (inactive)
60 | CCCCCCC[N+](CC)(CC)CCCCc1ccc(Cl)cc1 | 89.3% (inactive)
61 | COc1cc(/C=N/N2CCOCC2)ccc1OCc1ccc(Cl)cc1 | 85.8% (inactive)
62 | COc1ccccc1/C=C/C(=O)Nc1ccc(S(=O)(=O)Nc2cc(C)on2)cc1 | 91.3% (inactive)
63 | COc1ccc(N=Cc2c(OC)ccc3ccccc23)cc1 | 90% (inactive)
64 | Cc1cn(-c2ccc(Br)cc2)[nH]c1=O | 96.3% (inactive)
65 | CN(C(=O)COC(=O)c1ccc([N+](=O)[O-])cc1Cl)C1CCCCC1 | 101% (inactive)
66 | COc1ccccc1N(O)C1CC(=O)N(c2ccc(Br)cc2)C1=O (stereo not drawn) | 94.8% (inactive)
67 | O=C(OCC(=O)c1c[nH]c2ccccc12)c1cc(Br)ccc1O | 94.9% (inactive)
68 | COc1cccc(COC(=O)c2ccc3c(=O)n4c(nc3c2)CCC4)c1OC | 83% (inactive)
69 | C=CCn1c(N)cc(=O)nc1SC(CC)C(=O)Nc1ccc(C(C)=O)cc1 (stereo not drawn) | 102% (inactive)
70 | NC(=O)c1ccc(N=Cc2ccc([N+](=O)[O-])s2)cc1 | 80.4% (inactive)
71 | CCN(CC)C(=S)SSC(=S)N(CC)CC | 85.7% (inactive)
72 | C/C(=C\C(=O)c1ccccc1)Nc1ccc(Cl)c(Br)c1 | 99.4% (inactive)
73 | O=C(CSCC(=O)Nc1ccc2ccccc2c1)NCc1ccccc1 | 105% (inactive)
